Measured values taken from PubChem BioAssay (Tox21).
Records with an inconclusive call do not appear. Where a call stands in place of a potency, no number is given. Calls of active or inactive are those of the source. Calls come from the whole dose curve.

test: qHTS assay to identify small molecule agonists of the NFkB signaling pathway - cell viability counter screen (AID 1159515); conditions: NFkB-bla ME-180 viability, CellTiter-Glo luminescence, 5 h; series mostly up to 61 µM; note: nearly all actives have a fitted effect of over 55% in size
Text: National Center for Advancing Translational Sciences [NCATS]
NIH Chemical Genomics Center [NCGC]
U.S. Environmental Protection Agency [EPA]
National Institutes of Environmental Health Sciences [NIEHS]
National Toxicology Program [NTP]
U.S. Food and Drug Administration [FDA]
Transcription factors and their stimulated target gene expression play pivotal roles across many cellular processes including responses to environmental stimuli. Proper regulation of associated pathways is critical to maintain cell health and function. Constitutive activation of transcription factor pathways has been implicated in tumors as it may block cellular functions such as apoptosis and lead to invasion and metastasis. One important transcription factor that stimulates gene expression in response to cytokines, UV radiation, and other stimuli is nuclear factor-kappa B (NFkB). To measure activation of the NFkB pathway, the CellSensor NFkB-bla ME-180 cell line (Life Technologies, Carlsbad, CA) that stably expresses beta-lactamase reporter gene under the regulation of a NF-kB response element was used. This assay allows measurement of the NFkB pathway activity induced by compounds in a ME-180 cell line. This system quantitates NF-kB activity using a FRET-based assay system where beta-lactamase expression disrupts FRET, allowing for fluorescent measurement of activity. This cell line has been used to screen the Tox21 10K compound library and to identify compounds that induce the NFkB pathway activity. The cytotoxicity of the Tox21 compound library against the NFkB-bla ME-180 cell line was tested in parallel by measuring cell viability using the CellTiter-Glo assay in the same wells.
Tox21 Assay Protocol Summary:
NFkB-bla ME-180 cells were dispensed at 2,000 cells/6 uL of assay medium per well into black wall/clear-bottom 1536-well plates using a Multidrop Combi (ThermoFisher Scientific, Waltham, MA) dispenser. After the assay plates were incubated at 37 C and 5% CO2 for an overnight, 23 nL of compounds dissolved in DMSO, positive controls or DMSO only was transferred to the assay plate by a Pintool station (Kalypsys, San Diego, CA). The assay plates were incubated at 37 C and 5% CO2 for 5 hr. One uL of LiveBLAzer B/G FRET substrate (Life Technologies) was added using a Flying Reagent Dispenser (Aurora Discovery, San Diego, CA) and the plates were incubated at room temperature for 1.5 hr. Fluorescence intensity (405 nm excitation, 460 nm and 530 nm emissions) was measured using an Envision plate reader (PerkinElmer, Shelton, CT). For cytotoxicity, 3 ul/well of CellTiter-Glo reagent was added into the assay plates using an FRD. After 30 min incubation at room temperature, the luminescence intensity was measured using a ViewLux plate reader (PerkinElmer).

Compound	Potency
CCO[Si](CCCNC(N)=O)(OCC)OCC	inactive
C[C@]12C=CC(=O)C=C1CC[C@H]1[C@@H]3C[C@@H](O)[C@](O)(C(=O)CO)[C@@]3(C)C[C@H](O)[C@@]12F	inactive
O=C(O)CCCCCCCCCCCC(=O)O	inactive
CC1(C)C(C=C(Cl)Cl)C1C(=O)OCc1cccc(Oc2ccccc2)c1 (stereo not given)	inactive
CN(C)C	inactive
OC[C@@H](O)[C@@H](O[C@@H]1O[C@H](CO)[C@H](O)[C@H](O)[C@H]1O)[C@H](O)[C@@H](O)CO	inactive
Nc1cc(Cl)c(N)c(Cl)c1	inactive
[O-]/[N+](=N\O)c1ccccc1	inactive
O=C(CCCN1CCC(O)(c2ccc(Cl)cc2)CC1)c1ccc(F)cc1	inactive
IC(I)I	inactive
c1ccc2c(c1)[nH]c1ccccc12	inactive
CC(=O)Oc1c(C)c(C)c2c(c1C)CC[C@@](C)(CCC[C@H](C)CCC[C@H](C)CCCC(C)C)O2	inactive
C=C[C@H]1CN2CC[C@H]1C[C@H]2[C@H](O)c1ccnc2ccc(OC)cc12	inactive
CC(C)(C)c1cccc(C(C)(C)C)c1O	inactive
COCCOCCOCCO	inactive
Cc1cccc(Nc2ccccc2C(=O)O)c1C	inactive
C1COCCN1	inactive
CCCN1C=CN(C)C1	inactive
FC(F)(F)C(Cl)Br (stereo not given)	inactive
[Na+]	inactive

Compound	Potency
COC(=O)C(C)Oc1ccc(Oc2ncc(C(F)(F)F)cc2Cl)cc1 (stereo not given)	inactive
Cc1ccc(N)c([N+](=O)[O-])c1	inactive
OC[C@H]1O[C@@H]2O[C@H]3[C@H](O)[C@@H](O)[C@@H](O[C@H]4[C@H](O)[C@@H](O)[C@@H](O[C@H]5[C@H](O)[C@@H](O)[C@@H](O[C@H]6[C@H](O)[C@@H](O)[C@@H](O[C@H]7[C@H](O)[C@@H](O)[C@@H](O[C@H]1[C@H](O)[C@H]2O)O[C@@H]7CO)O[C@@H]6CO)O[C@@H]5CO)O[C@@H]4CO)O[C@@H]3CO	inactive
Nc1cc([N+](=O)[O-])ccc1C(=O)O	inactive
C[N+](C)(C)CCO	inactive
O=C(O)c1ccc(O)cc1	inactive
Cc1ccc(C(C)(C)C)cc1	inactive
C=CN1CCCC1=O	inactive
CC/C=C\C/C=C\C/C=C\CCCCCCCC(=O)O	inactive
Nc1ccc(N)c(Cl)c1	inactive
c1ccc2c(c1)ccc1cc3c(ccc4ccccc43)cc12	inactive
CCCCCCCCCCC(CO)CCCCCCCC (stereo not given)	inactive
CC1=CC(C)(C)Nc2ccccc21	inactive
CN(Cc1cnc2nc(N)nc(N)c2n1)c1ccc(C(=O)N[C@@H](CCC(=O)O)C(=O)O)cc1	inactive
CN(C)/N=N/c1nc[nH]c1C(N)=O	inactive
CC/C(=C(/CC)c1ccc(O)cc1)c1ccc(O)cc1	inactive
O=C1OC2(c3ccccc31)c1cc(I)c(O)c(I)c1Oc1c2cc(I)c(O)c1I	inactive
C=C[C@H]1CN2CC[C@H]1C[C@@H]2[C@@H](O)c1ccnc2ccc(OC)cc12	inactive
Cc1ccc(C(C)(C)C)c(O)c1	inactive
C[C@]12CC[C@@H]3c4ccc(O)cc4CC[C@H]3[C@@H]1CC[C@@H]2O	inactive
